Test results from the supplement of paper PMC6555819.

What was measured:
Assay in all cases: PBM binding z-score (relative to random genomic background probes); higher = stronger binding; sequences stand for … in GC…GCGATTGACAGCGTAGAATGAAGG
[1] = tested on: FXR:RXRa (NR concentration 270 nM, RXRa partner concentration 90 nM)
Outline: (§1)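 Each nuclear receptor dimer, without ligand, was incubated for 1 h on custom Agilent 4×180K protein-binding microarrays. Binding was detected with antibodies against each partner (one per run), and scanned fluorescence was regression-normalized. The binding z-scores are referenced to random human genomic background probes.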

[2] = tested on: LXRa:RXRa (NR concentration 270 nM, RXRa partner concentration 90 nM)
Outline: as §1

[3] = tested on: LXRa homodimer (NR concentration 270 nM)
Outline: as §1

[4] = tested on: LXRb:RXRa (NR concentration 270 nM, RXRa partner concentration 90 nM)
Outline: as §1

[5] = tested on: LXRb homodimer (NR concentration 270 nM)
Outline: as §1

[6] = tested on: PPARa:RXRa (NR concentration 270 nM, RXRa partner concentration 90 nM)
Outline: as §1

[7] = tested on: PPARg:RXRa (NR concentration 180 nM, RXRa partner concentration 90 nM)
Outline: as §1

[8] = tested on: PPARg:RXRa 270nM:90nM, anti-RXR (NR concentration 270 nM, RXRa partner concentration 90 nM)
Outline: as §1

[9] = tested on: PPARg:RXRa 30nM:10nM, anti-RXR (NR concentration 30 nM, RXRa partner concentration 10 nM)
Outline: as §1

[10] = tested on: PPARg:RXRa 90nM:30nM, anti-RXR (NR concentration 90 nM, RXRa partner concentration 30 nM)
Outline: as §1

[11] = tested on: PPARg:RXRa DBDmut IVT, anti-RXR (DBD mutation: RXRa K156A/R161A, NR concentration 270 nM, RXRa partner concentration 90 nM)
Outline: as §1

[12] = tested on: PPARg:RXRa IVT, anti-PPARg (NR concentration 270 nM, RXRa partner concentration 90 nM)
Outline: as §1

[13] = tested on: PPARg DBDmut:RXRa IVT, anti-PPARg (DBD mutation: PPARg1 K132A/R137A, NR concentration 270 nM, RXRa partner concentration 90 nM)
Outline: as §1

[14] = tested on: PPARg DBDmut IVT, anti-PPARg (DBD mutation: PPARg1 K132A/R137A, NR concentration 270 nM)
Outline: as §1

[15] = tested on: PPARg homodimer (NR concentration 180 nM)
Outline: as §1

[16] = tested on: PXR:RXRa (NR concentration 270 nM, RXRa partner concentration 90 nM)
Outline: as §1

[17] = tested on: PXR homodimer (NR concentration 270 nM)
Outline: as §1

[18] = tested on: RARa:RXR (NR concentration 270 nM, RXRa partner concentration 90 nM)
Outline: as §1

[19] = tested on: RARa homodimer (NR concentration 270 nM)
Outline: as §1

[20] = tested on: RARb:RXRa (NR concentration 270 nM, RXRa partner concentration 90 nM)
Outline: as §1

Row | Sequence | PBM binding z-score [1] | PBM binding z-score [2] | PBM binding z-score [3] | PBM binding z-score [4] | PBM binding z-score [5] | PBM binding z-score [6] | PBM binding z-score [7] | PBM binding z-score [8] | PBM binding z-score [9] | PBM binding z-score [10] | PBM binding z-score [11] | PBM binding z-score [12] | PBM binding z-score [13] | PBM binding z-score [14] | PBM binding z-score [15] | PBM binding z-score [16] | PBM binding z-score [17] | PBM binding z-score [18] | PBM binding z-score [19] | PBM binding z-score [20]
1 | GGAACGAGGGCAAACTTGATAGCATCTGTCGACG | 1.14 | 0.523 | -0.0239 | 0.598 | -0.25 | 2.18 | 1.54 | 1.87 | 0.362 | 1.16 | 4.42 | 3.21 | 0.0378 | -0.343 | 0.366 | 0.618 | 0.169 | 0.525 | -0.264 | 2.16
2 | CGAACTAGGTCATTGACAGGACAGTGATTAGTAA | 4.44 | 3.04 | 0.786 | 2 | -0.0597 | 4.69 | 7.36 | 6.17 | 3.71 | 6.08 | 8.18 | 8.17 | 4.22 | 2.86 | 1.7 | 1.91 | 0.608 | 2.36 | 0.564 | 3.62
3 | ACTATTAGTTGAGACGAGGGCAATCGATAGGTTG | 0.46 | 0.333 | -0.168 | 0.136 | -0.0649 | 0.253 | 0.627 | 0.107 | 0.45 | 0.23 | 0.458 | 0.2 | 0.805 | 0.52 | 0.357 | 1.46 | 0.418 | 1.25 | 0.603 | 0.918
4 | ATCTCTAGGTAAAGATAGTTCAGTGACTGCAAAT | 0.289 | 4.19 | 0.906 | 0.867 | 0.656 | 0.677 | 0.174 | 0.437 | 0.221 | 0.0894 | 2.25 | 1.52 | 1.25 | 0.496 | 0.972 | 1.06 | 0.522 | 0.54 | 1.52 | 0.693
5 | TCATATCGGTAATACAGGTGAAAGTCGGCATCTA | 0.812 | 0.733 | 0.448 | 0.822 | 0.305 | 1.58 | 0.895 | 2.79 | 3.92 | 3.03 | 2.51 | 1.96 | 1.47 | 0.852 | 1.2 | 0.46 | 0.585 | 0.605 | 1.17 | 0.527
6 | GCTAGTTGGTCAGTCAAAGGTCACACACCGGTCG | 3.52 | 4.41 | 4.17 | 3.94 | 0.493 | 4.62 | 5.33 | 5.92 | 4.22 | 5.9 | 1.51 | 3.42 | -0.105 | 0.277 | 3.62 | 5.2 | 1.01 | 6.33 | 1.11 | 4.36
7 | CGTCCAAGGTCATAGGAGGCCAGTGAAGACAGAT | 7.24 | 5.75 | 1.07 | 4.34 | 0.536 | 5.51 | 4.37 | 5.03 | 1.54 | 3.73 | 2.81 | 3.75 | 0.813 | 0.508 | 2.54 | 5.33 | 1.53 | 4.52 | 0.617 | 5
8 | TCGAGTAGGCTACCAATGGGGCATTCAGCTTTCT | -0.523 | -0.102 | -1.06 | -0.127 | -1.18 | 0.0161 | -0.358 | 0.198 | 1.19 | 0.625 | 1.55 | 0.414 | -0.67 | -1.72 | -1.23 | -0.438 | -0.888 | -0.72 | -1.3 | -0.208
9 | TCATATAGGAAAAAGGTGAAAGTCGGTGTGGTAA | 1.37 | 1.47 | -0.216 | 1.38 | -0.0192 | 2.87 | 3.05 | 5.37 | 5.19 | 5.73 | 2.92 | 1.79 | 1.1 | 0.104 | 1.49 | 0.859 | 0.327 | 1.63 | 1.43 | 1.57
10 | CCTACAGGGCCATTCAGAGGTCATTGATCATATG | 3.14 | 4.65 | 6.45 | 3.82 | 0.447 | 3.5 | 0.853 | 1.79 | 0.168 | 0.721 | 0.235 | 0.996 | -0.322 | -0.38 | 1.96 | 5.17 | 2.91 | 5.04 | 0.639 | 3.47
11 | CGTCCAAGGTCAATGCTAGGTTAGTGAAAGCATT | 6.49 | 4.7 | 0.436 | 3.76 | 0.627 | 5.08 | 3.32 | 4.3 | 1.15 | 2.85 | 2.98 | 3.27 | 0.204 | -0.204 | 2.37 | 3.78 | 0.753 | 3.88 | 0.52 | 5.04
12 | GCTTACGGGTCAAAGGATATAGCATGAATAGAAT | 5.93 | 3.75 | -0.261 | 3.44 | 0.261 | 5.37 | 5.87 | 5.9 | 3.29 | 5.26 | 4.24 | 4.01 | 1.25 | 1.03 | 1.09 | 3.09 | -0.166 | 3.94 | 0.713 | 3.54
13 | ATCTCTAGGTACAAGTTCAGTGAATCCCGAGGAT | 0.207 | 0.339 | 0.332 | 0.411 | 0.905 | 2.42 | 3.28 | 4.58 | 3.23 | 4.51 | 0.163 | 1.47 | 0.611 | 0.766 | 0.56 | 1.92 | 1.54 | 0.393 | 0.103 | 1.66
